# According to PubChem BioAssay (NCI):
# About 83,000 compounds went through this panel and 20% of them were active in at least one assay; those are over-represented in the sample as a whole.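 Assay: single dose, 48 h. Readout: percent growth (0 = no net growth; negative = cell death). Active: <10.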 Unmarked numbers belong to inactive results. Active and inactive are the calls of the source.
# Experiments:
# Experiment in all cases: NCI-60 one-dose screen, 48 h (100 = growth as untreated, 0 = no growth, -100 = all killed)
# Conditions in all cases: 10 µM unless noted
# SK-MEL-2 melanoma = tested on: SK-MEL-2 melanoma
# UO-31 renal = tested on: UO-31 renal
# TK-10 renal = tested on: TK-10 renal
# ACHN renal = tested on: ACHN renal
# CAKI-1 renal = tested on: CAKI-1 renal
# CCRF-CEM leukemia = tested on: CCRF-CEM leukemia
# MOLT-4 leukemia = tested on: MOLT-4 leukemia
# A498 renal = tested on: A498 renal
# SN12C renal = tested on: SN12C renal
Compound,growth (SK-MEL-2 melanoma),growth (UO-31 renal),growth (TK-10 renal),growth (ACHN renal),growth (CAKI-1 renal),growth (CCRF-CEM leukemia),growth (MOLT-4 leukemia),growth (A498 renal),growth (SN12C renal) [%]
CCOC(=O)CC(C#N)(CC(=O)OCC)C(=O)OCC,106%,96.1%,139%,107%,99.5%,102%,109%,,
O=C(CNC1CCCCC1)Nc1ccc(-c2nc3ccccc3s2)cc1,105%,56.5%,103%,99.1%,86%,77.3%,54.1%,,
CCOC(=O)C1=C(C)NC(=O)NC1c1ccc(OCC(=O)N/N=C/c2ccc(Cl)cc2)cc1 (configuration not stated),94.3%,93.7%,99%,96.8%,99.8%,92.1%,92.3%,,
c1ccc(CCn2nnc3c(Nc4ccc(N5CCOCC5)cc4)ncnc32)cc1,105%,87.1%,121%,104%,86.3%,71.6%,66.4%,77.6%,
Nc1c(C(=O)c2ccc(F)cc2)sc2nc3c(cc12)CCCC3,67.7%,75.3%,,96.6%,84.6%,77.9%,66.6%,56.2%,82.5
Cc1ccc(C(=O)c2sc3nc4c(cc3c2N)CCCC4)c(C)c1,-13.7% (active),30.8%,,46.4%,7.6% (active),6.69% (active),21.8%,-10.8% (active),44.1
COc1ccc(Cn2cc(COc3cc(/C=C/C(=O)c4cc(OC)c(OC)c(OC)c4)ccc3OC)nn2)cc1,87.1%,37.8%,,64.6%,17.5%,2.56% (active),82.3%,81.4%,51
COc1cccc(/C=C/c2c(C(=O)O)cccc2[N+](=O)[O-])c1OC,102%,87.1%,,100%,94.2%,101%,96.1%,88.4%,103
COc1cccc(C2CC(=O)Nc3c2c(C)nn3-c2nc3ccccc3[nH]2)c1OC (configuration not stated),72.7%,73.1%,,56.5%,80.6%,8.46% (active),-31% (active),-5.31% (active),75.5
COc1ccc(NC(=O)CSc2nc3ccc(Cl)cc3c(=O)n2-c2ccccc2C(F)(F)F)c(OC)c1OC,53.3%,77.6%,,61.2%,78.4%,33.7%,106%,78.3%,80.1
Cc1ccc2c(c1)C(=O)C(c1c(-c3[nH]c(=O)c4ccc(C)cc4c3O)c(O)c3ccccc3c1O)=NC2=O,11.8%,-11% (active),46.9%,6.58% (active),-2.66% (active),16.6%,-13.3% (active),,
CCCCCCCCCCn1cc[n+](C)c1,13.1%,65.7%,-1.53% (active),45%,28.8%,111%,78.6%,12.4%,
COc1ccc(/C=C/C(=O)c2cc(OC)c(OC)c(OC)c2)cc1OCc1cn(Cc2ccc(F)cc2)nn1,90%,30.8%,,57.9%,4.33% (active),0.459% (active),58.1%,78.7%,29.2
NS(=O)(=O)c1ccc(CN2C(=O)c3cccc4cccc(c34)C2=O)cc1,93%,57.3%,81.8%,88.1%,75.9%,85.8%,95.5%,108%,
COc1ccc2c(c1)C(C)Cc1c(N(C)C)ncnc1N2C (configuration not stated),32.9%,56.6%,29.9%,46.8%,37.6%,18.6%,33.1%,2.02% (active),
O=C(O)c1cccc([N+](=O)[O-])c1/C=C/c1ccccc1,106%,92.9%,,110%,93.4%,103%,97.7%,89.1%,98.7
COc1ccc(Cn2c(SC)nc(=O)n(Cc3ccc(Cl)cc3)c2=O)cc1,102%,68.3%,,96.3%,70.5%,97.7%,95%,88.9%,93.5
O=S(=O)(NCCCNc1nccc(-c2c(-c3ccc(O)cc3)nc3sccn23)n1)c1ccc(F)cc1,-42.5% (active),9.16% (active),26.6%,-5.95% (active),11.6%,8.07% (active),2.05% (active),,
Nc1c(C(=O)Nc2cccc(Cl)c2Cl)sc2nc3c(cc12)C(=O)CCC3,38%,78.8%,81.9%,98.1%,79%,86.2%,106%,-3.22% (active),
